# Experimental data: PubChem BioAssay AID720575 (National Center for Advancing Translational Sciences (NCATS), 2013)
# The list shows a part of the results. Inconclusive results are not listed. Activity calls are given as the source filed them. Calls follow the shape of the dose curve; as a rule, active = well fitted inhibition curve with a large enough effect; inconclusive = small, poorly fitted or top-dose-only effect; inactive = no such curve, though single readings can be large or run the other way.
# Assay: qHTS Assay for Inhibitors of Hepatitis C Virus (HCV): Confirmation Assay for Cherry-picked Compounds
# Settings: HCVcc-Cre infectious virus cell assay, luciferase, inhibition
# Excerpt: Hepatitis C virus (HCV) infects about 200 million people in the world. Many infected people progress to chronic liver disease including cirrhosis with a risk of developing liver cancer. To date, there is no effective vaccine for hepatitis C. Current therapy based on interferon is only effective in about half of the patients and is associated with significant adverse effects. The fraction of people with HCV who can complete a successful treatment is estimated to be no more than 10 percent. Recent development of direct-acting antivirals against HCV, such as protease and polymerase inhibitors, is promising but still requires combination with peginterferon and ribavirin for maximal efficacy. In addition, these agents are associated with high rate of resistance and many have significant side effects. Due to the lack of a culture system for infectious HCV, the search for new HCV drugs has been greatly hampered. […] High-throughput screening (HTS) with an infectious HCV system would cover the complete spectrum of potentially druggable targets in all stages of HCV lifecycle, and would have more biological relevance than other cell-based assays. Moreover, targeting several key processes in the viral life cycle may not only increase antiviral efficacy; more importantly, it may also reduce the capacity of the virus to develop resistance to the compound.
# The goal of this project is to identify novel HCV inhibitors as new therapies for hepatitis C, using a highly sensitive and specific assay platform based on a HCV infectious cell culture system established in the laboratory and adapted for high-throughput HCV drug screen. The data herein is the result of the confirmation assay against the cherry picked compounds. Decrease in the confirmatory assay signal, indicative of the HCV inhibition is the desired outcome for this assay.
# NIH Chemical Genomics Center [NCGC]
# NIH Molecular Libraries Probe Centers Network [MLPCN]
# Assay Submitter (PI): Jake Liang, NIDDK
# Cells were plated in a 1536-wel tissue culture grade plates at a final concentration of 1,000 cells/well (3 uL volume). The assay plate was culture for 4 h. Then 23 nL of compounds from the library collection was added to each well followed by 2.5 µL of HCVcc-Cre virus (~ 0.5 moi). The plates were further cultured for 44 hr at 37C. A volume of 4.5 uL luciferase substrates was added to each well and the plates were incubated at room temperature for 15 min. The luciferase activity was read for 15 sec using the PerkinElmenr ViewLux plate reader.
# Also: nearly all actives have a fitted effect of over 80% in size.
row,SMILES,Potency
1,CN(C)c1nc(N)nc(CSc2nnnn2-c2cccc3ccccc23)n1,5.6 µM (active)
2,CC(C)(C)c1ccc(Oc2ccc(N)cc2)cc1,2.8 µM (active)
3,COc1ccc(Cl)cc1NC(=O)c1oc(C)nc1C,12.5 µM (active)
4,CCC(C(=O)OCC(=O)Nc1ccc(C(=O)Nc2ccc(OC)cc2)cc1)c1ccccc1 (stereo unspecified),8.87 µM (active)
5,CCCc1nc2ccccc2c(C(=O)OCc2nnc(-c3cc(OC)c(OC)c(OC)c3)o2)c1CC,14.1 µM (active)
6,CC(C)(C)Nc1nc(-c2ccccn2)nc2ccccc12,1.99 µM (active)
7,COc1ccc(OCCNC(=O)c2cc(C3CC3)nc3c2cnn3C(C)C)cc1,0.353 µM (active)
8,Cc1ccc(C)c(N2CCN(C(=O)CCCCCn3c(=S)[nH]c4ccc(N5CCOCC5)cc4c3=O)CC2)c1,2.8 µM (active)
9,N#C/C(=C1\CCCN1)c1nc(-c2ccccc2)cs1,14.1 µM (active)
10,COCCCn1c(SCc2cccc(OC)c2)nc2cc(OC)c(OC)cc2c1=N,14.1 µM (active)
11,Cc1ccc(C)c(NC(=S)NNC(=S)Nc2ccc(C(C)C)cc2)c1,22.3 µM (active)
12,Cc1c(-c2cccc(Cl)c2)nc2ccccc2c1C(=O)OCC(=O)N(C)C1CCS(=O)(=O)C1 (stereo unspecified),14.1 µM (active)
13,Cc1cc(-c2cccs2)nc(-n2cccc2)n1,9.95 µM (active)
14,COc1ccc(NC(=O)c2sc(N3CCOCC3)nc2-c2ccccc2)c(OC)c1,14.1 µM (active)
15,COc1ccc(C(C(=O)NC2CCCCC2)N(C(=O)CCl)c2ccccc2Cl)cc1 (stereo unspecified),3.15 µM (active)
16,CCCOc1ccc(C(=O)C(CCC(CNCC)C(=O)c2ccc(OCCC)cc2)CNCC)cc1 (stereo unspecified),7.05 µM (active)
